# Source: PubChem (National Center for Advancing Translational Sciences (NCATS))
# Tau FP inhib – inhibitors of human tau fibril formation | P10636 | K18 P301L tau heparin fibrillization, Alexa594 FP, 6 h | Potency, µM (highest dose often 57.7 µM), hits mostly inhibitors | 280,000 tested, 0.39% active; note: nearly all actives have a fitted effect of over 55% in size
# Target sequence (P10636 561-689 P618L limits assumed): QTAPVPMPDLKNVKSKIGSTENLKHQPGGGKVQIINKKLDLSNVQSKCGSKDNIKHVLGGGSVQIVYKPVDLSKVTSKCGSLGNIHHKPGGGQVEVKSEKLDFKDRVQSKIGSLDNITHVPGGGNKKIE
#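 Heparin (20 uM) drove fibril formation of recombinant tau K18 P301L, 15 uM unlabeled with 0.24 uM Alexa 594 label, for 6 hr at 37 C in 100 mM sodium acetate pH 7. Fluorescence polarization (555/632 nm) read 1 hr after 30 uM ThT.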
# Tau ThT inhib – blocks human tau fibril formation measured by thioflavin T; Potency, µM (series often up to 57.4 µM), most hits filed as inhibitors; P10636; AID 1460; 270,000 tested, 2.1% active; recombinant tau K18 P301L, heparin-induced fibrillization, ThT fluorescence; note: nearly all actives have a fitted effect of over 55% in size
#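 In this qHTS, human K18 P301L tau is incubated with compound and heparin for 6 hr at 37 C, and Thioflavin T fluorescence then reports fibril load.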
# Tau fluor cs – counter-screen for tau fibril formation inhibitors | tau K18 P301L Alexa594 fluorescence, heparin fibrillization | Potency, µM (series often up to 57.7 µM) | 280,000 tested, 0.93% active; note: nearly all actives have a fitted effect of over 55% in size
#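 Human tau K18 P301L (15 uM unlabeled, 0.24 uM Alexa 594-labeled) in 100 mM sodium acetate pH 7 with 20 uM heparin, 6 hr at 37 C. ThT 30 uM added, 1 hr ambient; Alexa 594 FP and total fluorescence read at 555/632 nm.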
# TR SRC2 fluor cs – alters Texas Red total fluorescence, flagging assay interference | AID 1479 | 280,000 tested, 0.29% active | Potency, µM (titrated, usually from 106 µM) | TRb/SRC2 Texas Red total fluorescence interference; active = well fitted curve in either direction with a large enough effect; inconclusive = small, poorly fitted or top-dose-only effect
#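 Flags fluorescent or light-absorbing compounds by total fluorescence, S + 2P, at 555 nm excitation and 632 nm emission. Mixture: 20 nM Texas Red SRC2 peptide, 0.6 uM human TRb LBD, 1 uM T3, 5% DMSO; compound exposure 5 h at ambient temperature.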
# TRb SRC2 PPI – disrupts binding of human TR beta to SRC2; P10828; AID 1469; TRbeta-SRC2 peptide binding, fluorescence polarization; receptor liganded with 1 µM T3; Potency, µM (series often up to 106 µM), most hits filed as inhibitors; 280,000 tested, 0.065% active; note: nearly all actives have a fitted effect of over 50% in size
#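 A fluorescence polarization screen tested compounds at multiple concentrations against complex formation between 0.6 uM TRb ligand-binding domain and 20 nM Texas Red SRC2 peptide, with 1 uM T3 present; readout after 5 hr.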
# Hits are given with their value; – = inactive; ? = inconclusive; · = not tested or not shown; [ ] = remark or other dose. Only some compounds are listed: those with a hit (about 3% of all), similar ones and a draw of the others. Unless noted, calls come from the whole dose curve; as a rule, active = well fitted curve in the direction sought with a large enough effect; inconclusive = small, poorly fitted or top-dose-only effect, or another doubt; inactive = no such curve, though single readings can be large; an effect the other way counts as inactive or inconclusive.
SMILES,Tau FP inhib,Tau ThT inhib,Tau fluor cs,TR SRC2 fluor cs,TRb SRC2 PPI
CCOc1ccc(S(=O)(=O)Nc2ccc3c(c2)c(C(C)=O)c(C)n3S(=O)(=O)c2ccc(OCC)cc2)cc1,?,–,?,–,–
CC(=O)n1c2ccccc2c2nc(NC(C)C)sc21,?,22µM,–,–,–
CC(=O)N1CC[n+]2c(-c3ccc(Cl)cc3)csc21,?,28.2µM,–,–,–
O=C(Nc1cccc(C(F)(F)F)c1)c1ccc2snnc2c1,–,–,–,–,–
COc1ccc(NC(=O)Nc2ccc(OC)cc2)cc1,–,–,–,–,–
NC(Cc1ccc(O)c(O)c1)C(=O)O (stereo not given),25µM,11µM,18µM[quencher],–,–
COc1cc(CNc2ccc(N3CCCC3)cc2)cc(Cl)c1OC,?,4µM,?,–,–
CN1CCN(c2ccc(NC(=O)c3sc4ccccc4c3Cl)cc2)CC1,–,5.01µM,?,–,–
CCN1/C(=C\C=C2\C(=O)N(C)C(=S)N2C)Sc2ccccc21,–,2µM,–,–,?
CCCCOc1ccc(C(=O)NCCc2sc3nc(-c4ccc(OC)cc4)nn3c2C)cc1,–,?,–,–,–
CCOC(=O)c1c(OCC)[nH]c2c1cc(O)c1ccccc12,–,14.1µM,?,–,–
COc1ccccc1N=C1SC(C(=O)Nc2cccc(Cl)c2Cl)C(N)=C1C(N)=O (stereo not given),?,25µM,18µM[quencher],–,–
O=C(O)c1ccc(N[C@@H]2OC[C@@H](O)[C@@H](O)[C@@H]2O)cc1,–,–,–,–,–
OC[C@H]1OC(O)(CN2CCOCC2)[C@H](O)[C@@H]1O (stereo not given in full),·,·,·,–,–
CCOC(=O)Cc1csc(NC(=O)c2sc3nc4cc(C)ccc4cc3c2N)n1,–,2.5µM,?,–,–
Cc1ccc(NC(=O)C(=O)NCC(c2cccnc2)N2CCc3ccccc3C2)cc1 (stereo not given),–,?,–,–,–
COc1cc(/C=C/C(=O)N2CCCN(C(=O)/C=C/c3cc(OC)c(OC)c(OC)c3)CC2)cc(OC)c1OC,–,–,–,–,–
COc1cccc(NC(=O)CSc2nc(=O)n(Cc3cccnc3)c3c2CCC3)c1,–,–,–,–,–
Cc1cc(Nc2cccc(Cl)c2)nc2ccc(NC(=O)COc3ccc(Cl)cc3)cc12,–,?,7.94µM[quencher],–,–
O=C(NCc1ccco1)c1nc2ccccc2s1,–,–,–,–,–
CC(=O)c1c(N=CN(C)C)nc(C)nc1-c1ccccc1,–,–,–,–,–
CCOc1ccc(NC(=O)c2c(NCc3cccs3)sc3c2CCCCC3)cc1,–,?,?,–,–
N#CCCCS(=O)(=O)c1nnnn1-c1ccc(F)cc1Br,–,?,–,–,–
CCCSc1ncc(Cl)c(C(=O)Nc2c(C(=O)c3ccc(C)cc3)oc3ccccc23)n1,–,–,–,–,–
O=C(OCn1ncc(Br)c(Br)c1=O)c1c(F)cccc1F,?,7.08µM,–,–,–
SMILES,Tau FP inhib,Tau ThT inhib,Tau fluor cs,TR SRC2 fluor cs,TRb SRC2 PPI
CCCCN1C(=O)/C(=C/C=C2\N(C)c3ccccc3C2(C)C)SC1=S,?,6.3µM,–,–,–
CCOc1ccc2nc(Cl)c(C3CC(c4ccco4)=NN3S(=O)(=O)c3ccccc3)cc2c1 (stereo not given),–,–,–,–,–
CCc1nn(CC(=O)Nc2c(C)cccc2C)c(=O)c2cc3sccc3n12,–,–,–,–,–
CC1=CC(=Nc2c(C)n(C)n(-c3ccccc3)c2=O)C=CC1=O,10µM,3.16µM,?,–,?
CCOc1ccc(NC(=O)CC2Nc3cccc4cccc(c34)NC2=O)cc1 (stereo not given),–,14.1µM,15.8µM[quencher],–,–
O=[N+]([O-])c1ccc(NC(=S)NCCc2ccccc2)cc1,?,?,13µM[quencher],–,–
O=C(Nc1ccc(SC(F)F)cc1)c1cc(-c2ccc3c(c2)OCCO3)on1,–,–,–,–,–
COc1cc(/C=C2\S/C(=N/S(=O)(=O)Cc3ccccc3)NC2=O)c([N+](=O)[O-])cc1OC,–,?,–,–,–
CCc1ccc(CNc2ccc(O)cc2)cc1,7.1µM,3.2µM,?,–,–
